Source: PubChem BioAssay (NCI)
The panel holds about 83,000 compounds, 20% with a hit somewhere; the sample as a whole holds those more often.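 Values shown are percent growth following 48 h exposure of cells in 96-well plates to a single concentration of compound; below 10 was considered active.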 Values without a mark were called inactive. Active and inactive are the calls of the source.

Legend:
Test in all cases: NCI-60 one-dose screen, 48 h (100 = growth as untreated, 0 = no growth, -100 = all killed)
Settings in all cases: 10 µM
[1] = test system: HCT-15 colon
[2] = test system: HT29 colon
[3] = test system: SNB-75 CNS
[4] = test system: SNB-19 CNS
[5] = test system: U251 CNS
[6] = test system: PC-3 prostate
[7] = test system: SK-MEL-5 melanoma
[8] = test system: UACC-62 melanoma
[9] = test system: LOX IMVI melanoma
[10] = test system: SK-MEL-28 melanoma

Row | SMILES | growth [1] | growth [2] | growth [3] | growth [4] | growth [5] | growth [6] | growth [7] | growth [8] | growth [9] | growth [10]
1 | COc1ccc(OC)c(-c2cc(-c3c[nH]c4ccccc34)nc(N)c2C#N)c1 | 1.05% (active) | -12.6% (active) | -8.84% (active) | 11.6% | -1.3% (active) | 13.1% | -84.8% (active) | -8.1% (active) | -65.8% (active) | 4.59% (active)
2 | CCOC(=O)c1c(CSc2ccccc2)n(C)c2cc(CN(C)C)c(O)c(CN(C)C)c12 | 20.5% | 19.8% | 89.4% | 60.2% | 30% | 25.1% | 36.4% | 48.2% | 22.2% | 48.6%
3 | COc1ccc(-c2cc(-c3cc(C(=O)c4ccccc4)n4ccc(C)cc34)nc(N)c2C#N)cc1 | 78% | 75% | 91.5% | 45.1% | 45.4% | 63.5% | 67.7% | 64.6% | 51.3% | 87.6%
4 | O=C1Nc2cc(Cl)ccc2/C1=C/c1ccc(OCc2ccc(Br)cc2F)cc1 | -31.8% (active) | 5.82% (active) | -12.2% (active) | -45.4% (active) | -94.6% (active) | -42.3% (active) | -66.7% (active) | -75.2% (active) | -94.5% (active) | -60.7% (active)
5 | O=C(Cn1nc(-c2ccccc2)ccc1=O)NNC(=S)NC1CCCCC1 | 97.9% | 127% | 96.6% | 100% | 102% | 96.4% | 100% | 96.2% | 99% | 108%
6 | O=C1Nc2ccc(F)cc2/C1=C/c1cccc(OCc2ccccn2)c1 | 10.5% | 26.2% | 116% | 52.3% | 7.32% (active) | 36.6% | 31.1% | 26.5% | 1.13% (active) | 65.3%
7 | COc1ccccc1[C@H]1C(C(=O)c2ccc(Cl)cc2)C2(N[C@@H]1c1ccccc1)C(=O)Nc1ccccc12 (stereo not given in full) | -18.7% (active) | -53.1% (active) | 55.6% | 13.7% | -31% (active) | 5.37% (active) | -87.2% (active) | -74.9% (active) | -97.3% (active) | -36.6% (active)
8 | Cc1ccc2nc(-c3ccc(-c4nnc(SCC(=O)Nc5ccc(Br)cc5)o4)cc3)[nH]c2c1 | 42% | 77.5% | 83.8% | 70.3% | 11.5% | 56.8% | 85.5% | 57.3% | -12.7% (active) | 92.4%
9 | O=C(CSc1nnc(-c2c[nH]c3ccccc23)n1-c1ccccc1)Nc1ccc(C(=O)/C=C/c2cccc([N+](=O)[O-])c2)cc1 | 84.1% | 101% | 99.8% | 86.5% | 92.5% | 87% | 91.3% | 76.5% | 75.6% | 102%
10 | O=C(Cn1cc(CSc2nnc3oc4ccccc4n23)nn1)Nc1ccc(Br)cc1 | 82.5% | 103% | -24.5% (active) | 24.7% | 54.3% | 80% | 92.4% | 49.8% | 54.9% | 89.7%
11 | Cc1ccc(CNC(=O)Cc2ccc3c(c2)CN(C2CCC(=O)NC2=O)C3=O)cc1 (stereo not given) | -20.1% (active) | 24.6% | -16.8% (active) | 4% (active) | 55.5% | 10.4% | -70.5% (active) | 40.6% | 71.4% | 22%
12 | N#Cc1ccc(-c2nn(-c3ccc(C(=O)O)cc3)cc2CNc2ccc(Oc3ccccc3)cc2)cc1 | 49.7% | 34.4% | 101% | 28.6% | 33.9% | 29.5% | 70% | 21.9% | 24.1% | 21.3%
13 | O=C(NO)c1ccc(Cn2ccc3c(NCc4ccccc4)ncnc32)cc1 | -16.7% (active) | 0.726% (active) | -8.17% (active) | -7.76% (active) | -34% (active) | 7.14% (active) | -75% (active) | -43.3% (active) | -99.6% (active) | 0.239% (active)
14 | O=S(=O)(c1ccc(Cl)cc1)c1nc(-c2ccccc2)oc1S(=O)(=O)c1ccc(Cl)cc1 | 47.4% | 89.7% | 76.5% | 94.9% | 79.9% | 103% | 91.9% | 90.4% | 19.7% | 104%
15 | Cn1cc(-c2cc(N)n3nc(-c4c[nH]c5ccc(Br)cc45)cc3n2)c2cccnc21 | -77% (active) | -81.7% (active) | -73.1% (active) | -83.5% (active) | -83.9% (active) | -45.9% (active) | -98.3% (active) | -93.9% (active) | -95.6% (active) | -95.8% (active)
16 | CN(C(=O)c1ccc(C(C)(C)C)cc1)c1sc2c(c1C#N)CCC(=O)C2 | -68.6% (active) | 113% | 98% | 8.17% (active) | -22.7% (active) | 2.52% (active) | -69.7% (active) | -43.7% (active) | -71.5% (active) | 60.3%
17 | COc1cccc(-c2nn(-c3ccccc3)cc2-c2ccnc(NCCCNC(=O)Nc3ccc(F)cc3)c2)c1 | -16.3% (active) | -7.83% (active) | 0.286% (active) | 6% (active) | 8.94% (active) | 3.99% (active) | -71% (active) | 11.4% | 3.45% (active) | -3.54% (active)
18 | O=C(c1ccc(O)cc1)C1[C@H](c2ccc(Br)cc2)[C@@H](c2ccccc2)NC12C(=O)Nc1ccc(Br)cc12 (stereo not given in full) | -47.3% (active) | -31.5% (active) | 45.8% | 11.8% | -48.7% (active) | 21.4% | -76.7% (active) | -35.7% (active) | -100% (active) | 26.2%
19 | O=C(NC(=S)N1CCN(c2ncnc3c2cnn3-c2ccccc2)CC1)c1ccc(Cl)cc1 | 52.3% | 79.1% | 2.35% (active) | 28.2% | 38.3% | 47.3% | 76.3% | 68.9% | 14.3% | 82.5%
20 | Cc1noc2c(Cc3ccccc3)nn(CC(=O)N/N=C/c3ccc(Br)cc3)c(=O)c12 | 76.5% | 71.1% | 35.3% | 75.4% | 18.4% | 82.7% | 85.5% | 79.7% | 45.9% | 99.5%
21 | COC1=C[C@@]23CCC(=O)N2CCc2cc4c(cc2[C@H]3[C@H]1OC(=O)C(C)(C)O)OCO4 | 97.5% | 106% | 74.1% | 94.1% | 104% | 92.1% | 99.3% | 89.1% | 96.6% | 105%
22 | Cc1ccc(-c2cc(C(=O)N=Nc3c(O)[nH]c4ccccc34)c3ccccc3n2)cc1 | 7.91% (active) | 37.9% | 85.7% | 58% | 27.2% | 48.5% | 36.9% | 61.6% | -40.4% (active) | 59.4%
23 | CN1CCN(Cc2ccc(NC(=O)c3cncc(C#Cc4cnc5ccc(N[C@H]6CCOC6)nn45)c3)cc2C(F)(F)F)CC1 | -84.3% (active) | -33.2% (active) | -98% (active) | -98.8% (active) | -79.7% (active) | -20.7% (active) | -100% (active) | -93.3% (active) | -99.1% (active) | -92.8% (active)
24 | C=C[C@H]1[C@H](O[C@@H]2OC(CO)[C@@H](O)[C@H](O)C2OC(=O)c2c(O)cc(O)cc2-c2cccc(O)c2)OC=C2C(=O)OCC[C@H]21 (stereo not given in full) | 93.7% | 108% | 93.2% | 97.2% | 104% | 103% | 100% | 98% | 99.3% | 102%
25 | O=C(Nc1nc2ccc([N+](=O)[O-])cc2s1)Nc1cc(Cl)ccc1I | -58.2% (active) | -42.2% (active) | -42% (active) | 4.09% (active) | -23.5% (active) | -14.7% (active) | -94.3% (active) | -54.1% (active) | -82.4% (active) | -52.7% (active)
26 | O=C(/C=C/Nc1ccc(F)cc1F)c1ccc2c(c1)Nc1ccccc1S2 | 33.1% | 70.8% | 124% | 63.9% | 73% | 74.8% | 76.1% | 48.8% | 65.9% | 79.2%
